Test results published in PubChem BioAssay (Tox21).
Results filed as inconclusive are left out. Calls of active or inactive are those of the source. Unless noted, the call rests on the fitted dose curve; in most records, active means well fitted curve in the direction sought with a large enough effect in the repeat runs; inconclusive means weak or mixed curves; inactive means no such curve, though single readings can be large; an effect the other way counts as inactive or inconclusive.

What was measured:
[1] = target: Thyrotropin receptor (Homo sapiens) (UniProt P16473); test: qHTS assay to identify small molecule agonists of the thyroid stimulating hormone receptor (TSHR) signaling pathway (AID 1224843; calls by dose curve; further: nearly all actives have a fitted effect of over 45% in size)
Sequence of Thyrotropin receptor (Homo sapiens) (P16473 whole entry, looked up): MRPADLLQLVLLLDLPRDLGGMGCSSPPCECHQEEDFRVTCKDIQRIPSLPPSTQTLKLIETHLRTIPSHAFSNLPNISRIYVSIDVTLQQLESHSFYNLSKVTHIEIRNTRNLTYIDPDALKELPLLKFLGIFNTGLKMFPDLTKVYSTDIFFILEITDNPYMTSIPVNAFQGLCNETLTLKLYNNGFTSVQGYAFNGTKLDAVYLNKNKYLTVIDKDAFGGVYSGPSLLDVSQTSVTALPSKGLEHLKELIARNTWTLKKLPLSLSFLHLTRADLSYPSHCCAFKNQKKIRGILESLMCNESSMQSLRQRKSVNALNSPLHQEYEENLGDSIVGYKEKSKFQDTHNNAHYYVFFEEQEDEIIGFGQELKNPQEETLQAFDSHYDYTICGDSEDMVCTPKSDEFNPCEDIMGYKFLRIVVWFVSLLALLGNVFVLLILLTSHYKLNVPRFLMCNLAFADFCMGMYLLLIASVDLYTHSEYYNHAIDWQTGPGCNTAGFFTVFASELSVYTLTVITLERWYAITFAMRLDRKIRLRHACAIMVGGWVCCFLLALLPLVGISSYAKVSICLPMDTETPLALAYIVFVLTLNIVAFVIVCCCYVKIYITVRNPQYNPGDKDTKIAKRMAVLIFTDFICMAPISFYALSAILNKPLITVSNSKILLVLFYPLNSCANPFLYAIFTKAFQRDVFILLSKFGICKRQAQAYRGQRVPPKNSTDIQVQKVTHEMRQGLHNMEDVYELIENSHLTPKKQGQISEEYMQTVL
In short: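 Cell line HEK293 with TSHR; density 800/well. Exposure 30 min RT. Readout HTRF cAMP (cAMP-d2/anti-cAMP-cryptate), 1 h RT before reading.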

[2] = qHTS assay to identify small molecule agonists of the hypoxia (HIF-1) signaling pathway - cell viability counter screen (AID 1224844; calls by dose curve; further: nearly all actives have a fitted effect of over 50% in size)
In short: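 Multiplexed with the HRE beta-lactamase assay, this viability read used CellTiter-Glo luminescence (30 min, RT) on HRE-bla ME-180 cells treated 17 hrs with compounds in 0.5% dialyzed FBS medium.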

[3] = qHTS assay to identify small molecule agonists of H2AX (AID 1224845; active means well fitted activation curve with a large enough effect in the signal ratio in the repeat runs, not every such curve was filed as active; the % refers to the signal ratio; further: potency means the concentration at half of the fitted maximal effect)
In short: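 Wild-type CHO-K1 cells plated overnight, then exposed 3 hr at 37C to compounds at 15 concentrations (0.76% DMSO). Lysed, then HTRF anti-pH2AX(S139)-cryptate/anti-H2AX-d2 detection after 24 hr at room temperature; emissions 665 and 620 nm.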

[4] = qHTS RealTime-Glo MT Cell Viability Assay in HepG2 cells - 24 hour (AID 1224867); further: nearly all actives have a fitted effect of over 50% in size
In short: (§1)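 Cell number in HepG2 cultures estimated from NanoLuc luminescence generated by metabolic reduction of a prosubstrate by living cells. The homogeneous, nonlytic format allowed repeated reads at 0, 8, 16, 24, 32 and 40 h of compound exposure.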

[5] = A CellTox Green Cytotoxicity Assay to monitor cytotoxicity in HEK293 cells - 0 hour (AID 1224869); further: nearly all actives have a fitted effect of over 50% in size
In short: (§2)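 Seeding of HEK293 cells together with cytotoxicity dye preceded a 5 h incubation at 37 C/5% CO2. Test compounds in DMSO were then added and fluorescence monitored across 40 h.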

[6] = qHTS RealTime-Glo MT Cell Viability Assay in HepG2 cells - 40 hour (AID 1224870); further: nearly all actives have a fitted effect of over 50% in size
In short: (§3)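 HepG2 cells mixed with RealTime-Glo MT reagents (NanoLuc plus cell-permeant prosubstrate) were seeded at 600 cells/well, incubated 5 h at 37 C/5% CO2, then pinned with compounds in DMSO; nonlytic luminescence tracked viability during 40 h treatment.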

[7] = A CellTox Green Cytotoxicity Assay to monitor cytotoxicity in HEK293 cells - 40 hour (AID 1224871); further: nearly all actives have a fitted effect of over 45% in size
In short: as §2

[8] = qHTS RealTime-Glo MT Cell Viability Assay in HepG2 cells - 8 hour (AID 1224873); further: nearly all actives have a fitted effect of over 55% in size
In short: as §3

[9] = A CellTox Green Cytotoxicity Assay to monitor cytotoxicity in HEK293 cells - 24 hour (AID 1224875); further: nearly all actives have a fitted effect of over 45% in size
In short: as §2

[10] = A CellTox Green Cytotoxicity Assay to monitor cytotoxicity in HepG2 cells - 16 hour (AID 1224876); further: nearly all actives have a fitted effect of over 45% in size; further: potency means the concentration at half of the fitted maximal effect
In short: (§4)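 Nonlytic assay: viable cells exclude the dye, so fluorescence scales with cell death. HepG2 at 600 cells/well, compounds added after 5 h, signal read across 40 h.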

[11] = qHTS RealTime-Glo MT Cell Viability Assay in HepG2 cells - 32 hour (AID 1224877); further: nearly all actives have a fitted effect of over 55% in size; further: potency means the concentration at half of the fitted maximal effect
In short: as §1

[12] = A CellTox Green Cytotoxicity Assay to monitor cytotoxicity in HepG2 cells - 24 hour (AID 1224878); further: nearly all actives have a fitted effect of over 45% in size; further: potency means the concentration at half of the fitted maximal effect
In short: as §4

[13] = qHTS assay to identify small molecule agonists of H2AX - cell viability counter screen (AID 1224847; calls by dose curve; further: top concentration of the series differs between compounds; nearly all actives have a fitted effect of over 30% in size)
In short: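 CHO-K1 wt, 1000 cells/well, o/n 37C; cpds 15 conc, 3 h 37C, 0.76% DMSO; CellTiter-Glo, 30 min RT, luminescence.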

[14] = qHTS RealTime-Glo MT Cell Viability Assay in HEK293 cells - 32 hour (AID 1224868); further: nearly all actives have a fitted effect of over 50% in size; further: potency means the concentration at half of the fitted maximal effect; on activity change, negative = cytotoxic: top concentration of the series differs between compounds
In short: (§5)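 Homogeneous bioluminescent viability format in HEK293 cells (600 cells/well). Following 5 h at 37 C/5% CO2, 23 nL compound was pintooled; the signal was measured repeatedly during 40 h incubation.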

[15] = qHTS RealTime-Glo MT Cell Viability Assay in HEK293 cells - 16 hour (AID 1224872); further: nearly all actives have a fitted effect of over 50% in size; further: potency means the concentration at half of the fitted maximal effect; on activity change, negative = cytotoxicity: top concentration of the series differs between compounds
In short: as §5

[16] = qHTS RealTime-Glo MT Cell Viability Assay in HEK293 cells - 40 hour (AID 1224874); conditions: RealTime-Glo luminescence; max response: active compounds read low; further: nearly all actives have a fitted effect of over 50% in size; further: potency means the concentration at half of the fitted maximal effect
In short: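 Tox21 screen in HEK293 using RealTime-Glo MT chemistry, with cells and reagent co-dispensed. Luminescence proportional to viable cell number was captured at intervals during 40 h compound exposure at 37 C.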

[17] = A CellTox Green Cytotoxicity Assay to monitor cytotoxicity in HepG2 cells - 40 hour (AID 1224879); further: nearly all actives have a fitted effect of over 40% in size; further: potency means the concentration at half of the fitted maximal effect
In short: as §4

[18] = qHTS assay to identify small molecule antagonists of the estrogen related receptor (ERR) signaling pathway from Tox21 library (AID 1224848); further: nearly all actives have a fitted effect of over 50% in size; further: potency means the concentration at half of the fitted maximal effect
In short: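 Screening used an ERR reporter line supplied by NTP, exposed for 18 h at 37 C to library compounds delivered in DMSO. Signal was luciferase luminescence developed with ONE-Glo at room temperature for 30 min.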

[19] = qHTS assay to identify small molecule agonists of the estrogen related receptor (ERR) signaling pathway from Tox21 library (AID 1224849; calls by dose curve; further: nearly all actives have a fitted effect of over 15% in size); conditions: ERR reporter cell line, ONE-Glo luciferase, 18 h; at 92.4 µM (top of the series) unless noted
In short: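 Six hours post-seeding at 37 C/5% CO2, ERR cells receive DMSO-solubilised compounds; after 18 h at 37 C, ONE-Glo reagent is applied and luminescence recorded.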

[20] = qHTS assay to identify small molecule agonists of the hypoxia (HIF-1) signaling pathway (AID 1224846; active means well fitted activation curve with a large enough effect in the signal ratio in the repeat runs, not every such curve was filed as active; the % refers to the signal ratio)
In short: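 Hypoxia-pathway activation was scored as increased beta-lactamase from an HRE-controlled reporter in ME-180 cells; plated at 2,000 cells per well with 0.5% dialyzed FBS, they were exposed 17 hrs to compounds and then given CCF4-AM.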
On the % scale 0 is the no-effect control and ±100 the full control effect.

CCOC(=O)[C@]1(c2ccccc2)Oc2ccccc2[C@@H]1N
inactive: Potency [1] | Potency [2] | Potency [3] | Potency [4] | Potency [5] | Potency [6] | Potency [7] | Potency [8] | Potency [9] | Potency [10] | Potency [11] | Potency [12]

CN1C[C@H](CNC(=O)OCc2ccccc2)C[C@@H]2c3cccc4c3c(cn4C)C[C@H]21
inactive: Potency [1] | Potency [2] | Potency [3] | Potency [13] | Potency [5] | Potency [7] | Potency [8] | Potency [9]
active: Potency [14] 21.3 µM | Potency [15] 21.3 µM | Potency [16] 23.9 µM | Potency [10] 23.9 µM | Potency [11] 23.9 µM | Potency [12] 26.8 µM | Potency [17] 23.9 µM

C=CC(=O)OCCCCO
active: activity change, positive = activation [19] 68.3%
inactive: Potency [1] | Potency [2] | Potency [13] | Potency [18] | Potency [4] | Potency [14] | Potency [5] | Potency [6] | Potency [7] | Potency [15] | max response [16] 18.2% | Potency [9] | Potency [10] | Potency [11] | Potency [12] | Potency [17]

NS(=O)(=O)C(F)(F)C(F)(F)C(F)(F)C(F)(F)C(F)(F)C(F)(F)C(F)(F)C(F)(F)F
inactive: Potency [1] | Potency [3] | outcome [20] | Potency [13] | Potency [18] | activity change, positive = activation [19] -39.9% | Potency [4] | Potency [14] | Potency [5] | Potency [7] | Potency [15] | Potency [8] | max response [16] -4.36% | Potency [9] | Potency [10] | Potency [11]

CCOC(=O)CBr
inactive: Potency [1] | Potency [2] | Potency [3] | Potency [4] | Potency [5] | Potency [6] | Potency [7] | Potency [8] | max response [16] -15% | Potency [9] | Potency [10] | Potency [11] | Potency [12] | Potency [17]

CC[C@H]1C[C@H]2[C@@H]3CCC4=CC(=O)CC[C@@H]4[C@H]3CC[C@]2(C)[C@H]1O
active: Potency [18] 29.8 µM | Potency [16] 23.9 µM | Potency [17] 21.3 µM
inactive: Potency [1] | Potency [2] | Potency [13] | activity change, positive = activation [19] -38.2% [at 42.5 µM] | Potency [4] | Potency [5] | Potency [6] | Potency [8] | Potency [9] | Potency [10]

CCOP(O)OCC
inactive: Potency [1] | Potency [3] | outcome [20] | Potency [4] | Potency [14] | Potency [5] | Potency [6] | Potency [7] | Potency [15] | Potency [8] | max response [16] 0.744% | Potency [9] | Potency [10] | Potency [11] | Potency [12] | Potency [17]

CCCCN(N=O)C(=N)N[N+](=O)[O-]
active: Potency [3] 103 µM
inactive: Potency [1] | Potency [13] | Potency [4] | Potency [5] | Potency [6] | Potency [7] | Potency [15] | Potency [8] | Potency [9] | Potency [10] | Potency [11] | Potency [12] | Potency [17]

CO[C@@H]1[C@H](OC(=O)NC(=O)CCl)CC[C@]2(CO2)[C@H]1[C@@]1(C)O[C@@H]1CC=C(C)C
inactive: activation [1] -6.28% [at 19 µM] | activation (H2AX phosphorylation) [3] 1.5% [at 31.6 µM] | activity change, negative = cytotoxicity [13] 2.72% [at 31.6 µM] | activity, negative = inhibition [18] -8.28% [at 19 µM] | activity change, positive = activation [19] -4.67% [at 19 µM] | activity change, negative = cytotoxicity [4] 0.578% [at 15.8 µM] | activity change, negative = cytotoxic [14] 8.14% [at 15.8 µM] | cytotoxicity [5] -3.97% [at 15.8 µM] | activity change, negative = cytotoxic [6] 0.252% [at 15.8 µM] | cytotoxicity increase [7] -0.615% [at 15.8 µM] | activity change, negative = cytotoxicity [15] 13.2% [at 15.8 µM] | viability change, negative = cytotoxic [8] -0.3% [at 15.8 µM] | max response [16] 1.55% | activity change [9] -10.2% [at 15.8 µM, active compounds read high] | cytotoxicity increase [10] -3.75% [at 15.8 µM] | cytotoxicity [12] -1.01% [at 15.8 µM]

CC(C)(C)c1cc([N+](=O)[O-])cc([N+](=O)[O-])c1O
inactive: Potency [1] | Potency [3] | outcome [20] | Potency [13] | Potency [4] | Potency [5] | Potency [8] | Potency [9] | Potency [10] | Potency [12]

Oc1ccc(Cl)c(Cl)c1Cl
inactive: Potency [1] | Potency [3] | outcome [20] | Potency [4] | Potency [5] | Potency [6] | Potency [8] | Potency [10] | Potency [11]

CC(=O)C(C)(C)C
inactive: Potency [1] | Potency [3] | Potency [13] | Potency [18] | activity change, positive = activation [19] -0.0388% | Potency [4] | Potency [14] | Potency [5] | Potency [6] | Potency [7] | Potency [15] | Potency [8] | max response [16] 8.72% | Potency [9] | Potency [10] | Potency [11] | Potency [12] | Potency [17]

C=CC(=O)OCC(C)O (stereo unspecified)
inactive: Potency [1] | Potency [3] | Potency [13] | Potency [18] | Potency [4] | Potency [5] | Potency [6] | Potency [7] | Potency [15] | Potency [8] | max response [16] 21.2% | Potency [9] | Potency [10] | Potency [11] | Potency [12] | Potency [17]
